Many of the other results were omitted from the sample, so hits are more common in it than they were.
Chronic BCR inh = inhibitors of chronic active B-cell receptor signaling. ABC-DLBCL IkBa-CBG/CBR reporter, luminescence ratio, 4 h. Potency, µM (series often up to 46.1 µM), without a hit: at the top dose activity change, negative = inhibition, usual class: inhibitors. 340,000 tested, 0.05% active. AID 493014; active means well fitted inhibition curve with a large enough effect in the signal ratio, with a control signal flat, not every such curve was filed as active; inconclusive means small, poorly fitted or top-dose-only effect, or effect the other way, or a change in a side signal; the % refers to the signal ratio;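 further: potency means the concentration at half of the fitted maximal effect; plate controls were basal doxycycline-induced cells for no effect and cells given 10 µM MG132 for full effect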
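TMD8 human ABC-DLBCL cells with doxycycline-inducible IκBα–green luciferase fusion and unfused red luciferase, in 0.5% FBS medium; compounds up to 46 uM, 4 h at 37C. Green/red luminescence ratio, filter-overlap corrected, fitted to concentration-response curves.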
PTAP TSG101 blk = blocks PTAP/TSG101 interaction to inhibit HIV-1 budding. Q99816. Fluorescence polarization, FITC-PTAP peptide / Tsg101 binding. Potency, µM (doses to about 115 µM), for the others: at the highest dose activity change, negative = inhibition, most hits filed as inhibitors. 340,000 tested, under 10 active. AID 493005; active means well fitted inhibition curve with a large enough effect in the main read-out, with a control signal flat, not every such curve was filed as active; inconclusive means small, poorly fitted or top-dose-only effect, or effect the other way, or a change in a side signal; inactive means no such curve, though single readings can be large or run the other way; further: potency means the concentration at half of the fitted maximal effect; % of control where 0% means no effect
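Fluorescence polarization binding of Tsg101 binding domain (10 uM final) to FITC-labeled PTAP peptide (50 nM final) in HEPES pH 7.5 buffer with NaCl, Tween 20, EDTA, TCEP. Compounds added before peptide; binding 20 min at RT.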
Menin-MLL FL inh = inhibitors of human menin-MLL interaction, wild-type MLL peptide; Fluorescence polarization, fluorescein-MLL peptide displacement from menin; FP activity change, % at 61.4 µM; 290,000 tested, under 10 active; active means well fitted curve in the direction sought with a large enough effect in the polarisation, not every such curve was filed as active; inconclusive means small, poorly fitted or top-dose-only effect, or effect the other way, or a change in a side signal; inactive means no such curve, though single readings can be large or run the other way; the % refers to the polarisation; further: % of control where 0% means no effect
Menin MLL FP TR = displaces Texas Red mutant MLL peptide from human menin. Menin + Texas Red MLL mutant peptide, fluorescence polarization. 270,000 tested, 0.23% active. Potency, µM (top dose mostly 61.6 µM), for the others: at the highest dose FP activity change, negative = inhibition, actives largely listed as inhibitors. AID 1768; active means well fitted inhibition curve with a large enough effect in the polarisation, with a control signal flat, not every such curve was filed as active; inconclusive means small, poorly fitted or top-dose-only effect, or effect the other way, or a change in a side signal; inactive means no such curve, though single readings can be large or run the other way; the % refers to the polarisation; further: potency means the concentration at half of the fitted maximal effect; % of control where 0% means no effect
Target sequence (O00255 whole entry, looked up): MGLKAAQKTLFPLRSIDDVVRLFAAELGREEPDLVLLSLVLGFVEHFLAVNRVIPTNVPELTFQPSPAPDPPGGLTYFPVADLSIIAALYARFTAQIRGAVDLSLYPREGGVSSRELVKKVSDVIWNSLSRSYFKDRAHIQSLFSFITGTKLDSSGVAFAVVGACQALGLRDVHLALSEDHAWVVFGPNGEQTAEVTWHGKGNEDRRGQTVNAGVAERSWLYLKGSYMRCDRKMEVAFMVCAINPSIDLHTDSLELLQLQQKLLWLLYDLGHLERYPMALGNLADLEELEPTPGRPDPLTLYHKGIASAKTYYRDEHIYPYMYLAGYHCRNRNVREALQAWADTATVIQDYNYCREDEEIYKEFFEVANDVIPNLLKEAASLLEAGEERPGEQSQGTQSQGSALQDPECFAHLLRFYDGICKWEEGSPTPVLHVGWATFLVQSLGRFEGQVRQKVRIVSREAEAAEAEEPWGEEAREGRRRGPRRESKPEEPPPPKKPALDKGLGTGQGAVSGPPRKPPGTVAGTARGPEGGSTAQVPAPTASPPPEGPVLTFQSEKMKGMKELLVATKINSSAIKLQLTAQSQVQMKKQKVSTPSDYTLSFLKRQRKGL
MLL CXXC-DNA inh = blocks binding of human MLL CXXC domain to DNA; Q03164; Potency, µM (doses to about 115 µM), for the others: top-dose activity change, negative = inhibition, actives largely listed as inhibitors; 290,000 tested, 0.037% active; MLL-CXXC / FITC-HOXA9 DNA fluorescence polarization; active means well fitted inhibition curve with a large enough effect in the polarisation, with a control signal flat, not every such curve was filed as active; inconclusive means small, poorly fitted or top-dose-only effect, or effect the other way, or a change in a side signal; inactive means no such curve, though single readings can be large or run the other way; the % refers to the polarisation; further: potency means the concentration at half of the fitted maximal effect
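Steps: dispense CXXC domain solution (7 uM) → pin compounds or unlabeled HOX-A9 DNA control → 5 min ambient → add FLSN-HOX-A9 solution (50 nM) → spin → 30 min ambient → fluorescence polarization. Tris pH 7.5/NaCl/DTT/BSA buffer.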
B2AR arrestin = beta2AR (human) beta-arrestin recruitment activity. Potency, µM (top dose mostly 46.1 µM), for the others: at the highest dose activation, actives largely listed as activators. beta-arrestin recruitment to beta2AR, cell-based reporter. AID 492947. P07550. 330,000 tested, 0.02% active; active means well fitted activation curve with a large enough effect; inconclusive means small, poorly fitted or top-dose-only effect;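 further: potency means the concentration at half of the fitted maximal effect; 0% = DMSO controls and full agonism = EC100 isoproterenol or metaproterenol; nearly all actives have a fitted effect of over 65% in size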
Active calls of the source: *; [ ] = dose if it differs, or a comment.

`CCCCC(=O)Nc1cc(NC(=O)CC)ccc1Cl` gave Chronic BCR inh inconclusive, PTAP TSG101 blk -6.8%, Menin-MLL FL inh -2.4, Menin MLL FP TR 9.9%, MLL CXXC-DNA inh 1.6% and B2AR arrestin 0.1%.
For COc1cc(C2C(C#N)=C(N)Oc3c2ccc2ccccc32)ccc1OCC(=O)Nc1ccccc1C (configuration not stated) the results were Chronic BCR inh 11.2%, PTAP TSG101 blk 0.4%, Menin-MLL FL inh 4.1, Menin MLL FP TR 25.1µM*, MLL CXXC-DNA inh 25.6% and B2AR arrestin -0.8%.
For CCNC(=O)Cc1c(OC)ccc2cc(Br)ccc12 the results were Chronic BCR inh 2.4%, PTAP TSG101 blk -5.4%, Menin-MLL FL inh 0.3, Menin MLL FP TR -12.3%, MLL CXXC-DNA inh -12.4% and B2AR arrestin 0.0%.
COc1ccc(-c2nn(C)c(=O)c3ccccc23)cc1CNS(C)(=O)=O was read as Chronic BCR inh 18.4µM*, PTAP TSG101 blk -1.8%, Menin-MLL FL inh -6.6, Menin MLL FP TR -10.2%, MLL CXXC-DNA inh 1.1% and B2AR arrestin 0.1%.
Screening O=C(Cc1ccc(Cl)cc1)NCC(=O)N1CCCCC1 returned Chronic BCR inh 8.3%, PTAP TSG101 blk -11.9%, Menin-MLL FL inh 3.3, Menin MLL FP TR 0.5%, MLL CXXC-DNA inh -5.8% and B2AR arrestin -0.2%.
Screening COc1ccc(-c2ccc(CCC(=O)O)n2-c2ccccc2O)cc1 returned Chronic BCR inh 15.8µM*, PTAP TSG101 blk -2.6%, Menin-MLL FL inh 38.5, MLL CXXC-DNA inh 19.5% and B2AR arrestin 0.3%.
O=C(O)c1cccc(N2C(=O)c3cc([N+](=O)[O-])cc4cc([N+](=O)[O-])cc(c34)C2=O)c1 was read as Chronic BCR inh inconclusive, PTAP TSG101 blk -7.7%, Menin-MLL FL inh 11.5, Menin MLL FP TR inconclusive, MLL CXXC-DNA inh 31.6µM* and B2AR arrestin -1.1%.
Screening COc1ccc(Cn2c(SCc3ccccc3C)nc3cc(OC)c(OC)cc3c2=N)cc1 returned Chronic BCR inh -1.1%, Menin-MLL FL inh 4.3, Menin MLL FP TR inconclusive, MLL CXXC-DNA inh -17.9% and B2AR arrestin 0.1%.
For CCCCCCn1cc(C(=O)O)c(=O)c2ccccc21 the results were Chronic BCR inh 1.7%, PTAP TSG101 blk -2.9%, Menin-MLL FL inh -1.1, Menin MLL FP TR 0.1%, MLL CXXC-DNA inh 6.7% and B2AR arrestin -0.2%.
NC(=S)N/N=C/c1ccc(-c2ccccc2)o1 was read as Chronic BCR inh inconclusive, PTAP TSG101 blk -3.7%, Menin-MLL FL inh -1.7, Menin MLL FP TR inconclusive, MLL CXXC-DNA inh 1.6% and B2AR arrestin inconclusive.
COc1cc(OC)cc(C(=O)Oc2c(CN3CCOCC3)cc(Cl)c3cccnc23)c1 was read as Chronic BCR inh inconclusive, PTAP TSG101 blk -2.4%, Menin-MLL FL inh 0.6, MLL CXXC-DNA inh 11.8% and B2AR arrestin 3.98µM*.
Screening NC(=O)SCC(=O)Nc1cccc(Cl)c1 returned Chronic BCR inh -2.6%, PTAP TSG101 blk 0.1%, Menin-MLL FL inh 9.7, Menin MLL FP TR 22.4µM*, MLL CXXC-DNA inh 11.8% and B2AR arrestin -0.4%.
`CCOC(=O)C1=C(C)c2ccccc2N(C(=O)OC)C1(C)C(=O)OCC` (configuration not stated) gave Chronic BCR inh 18.4µM*, PTAP TSG101 blk -0.5%, Menin-MLL FL inh -1.5[94.6 µM], Menin MLL FP TR -3.6%[94.6 µM] and B2AR arrestin -0.5%.
For CN(C)c1ncc2nc(-c3ccccc3)c(=O)n(CCC#N)c2n1 the results were Menin-MLL FL inh inconclusive and Menin MLL FP TR 28.2µM*.
For CC(C)C(=O)c1cn(CC(=O)O)c2ccccc12 the results were Chronic BCR inh 0.8%, PTAP TSG101 blk -2.5%, Menin-MLL FL inh -0.8, Menin MLL FP TR 9.6%, MLL CXXC-DNA inh 19.3% and B2AR arrestin -0.4%.
